Test results from PubChem BioAssay (Tox21).
Activity calls are given as the source filed them. Calls come from the whole dose curve; as a rule, active = well fitted curve in the direction sought with a large enough effect in the repeat runs; inconclusive = weak or mixed curves; inactive = flat fitted curve, though single readings scatter. Non-standard residues stand in square brackets, D forms with d. Residues, ends and D or L forms follow the SMILES beside them. *: point of attachment. Sta = CC(C)C[C@H](N)[C@@H](O)CC(=O)O; Isovaleryl = CC(C)CC(=O)*

assay: qHTS assay to test for compound auto fluorescence at 535 nm (green) in HepG2 cell free culture (AID 720686); conditions: Cell-free medium, green autofluorescence 485/535 nm; series mostly up to 91.3 µM; fluorescence, % of fluorescein control: at the top concentration
Excerpt: U.S. Tox21 Program National Center for Advancing Translational Sciences [NCATS] NIH Chemical Genomics Center [NCGC] U.S. Environmental Protection Agency [EPA] National Institutes of Environmental Health Sciences [NIEHS] National Toxicology Program [NTP] U.S. Food and Drug Administration [FDA] Tox21 Assay Overview: Compound auto fluorescence often interferes with screening of the compound library against various biological targets and signaling pathways. Some of these compounds may have fluorophoric properties. Such properties may interfere with the assay outputs resulting in false positives and/or negatives. To decrease such complications and ensure the compound activities are relevant in terms of biological response, the Tox21 10K compound library was screened for auto fluorescence. From the fluorophores used as reporter signals in our screening assays, the auto fluorescence equivalencies of compounds against three fluorophores have been evaluated: Triamterene, Fluorescein and Rose Bengal sodium for blue, green and red fluorescence, respectively. The fluorescence intensities were measured using Excitation/Emission wavelengths at 405/460nm, 485/535nm and 540/590nm for blue, green and red labels, respectively. This assay includes the green fluorescence data.
Tox21 Assay Protocol Summary: 5 uL of culture medium (MEM containing 10% FBS) per well was dispensed into black wall/clear bottom 1536-well plates using a Multidrop Combi Dispenser (ThermoFisher Scientific, Waltham, MA). After 23 nL compound or DMSO vehicle was transferred into assay plate by a pintool work station (Kalypsys, San Diego, CA), fluorescence intensities in the assay plates were measured by an Envision (PerkinElmer, Shelton, CT) plate reader using three labels for measuring blue, green and red fluorescence at […] 460, 535 and 590nm respectively.
% is set by controls: 0 for no effect and ±100 for the full control effect.

Row | Compound | fluorescence, % of fluorescein control | outcome
1 | O=C(O)/C=C(\CC(=O)O)C(=O)O | -0.087% [at 46 µM] (inactive) | 
2 | CCCCCCCC(=O)N(C)C | -0.0728% (inactive) | 
3 | COc1cc2nc(N3CCN(C(=O)C4CCCO4)CC3)nc(N)c2cc1OC (stereo not given) | -0.024% [at 46 µM] (inactive) | 
4 | CC(C)CC(=O)N[C@H](C(=O)N[C@H](C(=O)N[C@@H](CC(C)C)[C@@H](O)CC(=O)N[C@@H](C)C(=O)N[C@@H](CC(C)C)[C@@H](O)CC(=O)O)C(C)C)C(C)C (Isovaleryl-VV[Sta]A[Sta]-OH) | -0.0272% [at 46 µM] (inactive) | 
5 | O=C(OOC(=O)c1ccccc1)c1ccccc1 | 0.0991% [at 46 µM] (inactive) | 
6 | C=COCCCCO | -0.0876% (inactive) | 
7 | CCCCC(CC)CCC(CC(C)C)OS(=O)(=O)O (stereo not given) |  | inactive
8 | CN1C(CCl)Nc2cc(Cl)c(S(N)(=O)=O)cc2S1(=O)=O (stereo not given) | -0.0575% [at 46 µM] (inactive) | 
9 | CC(C)CC(O)Cc1ccccc1 (stereo not given) | 0.0074% (inactive) | 
10 | O=S(=O)(O)c1ccc(Cl)cc1 | -0.158% (inactive) | 
11 | Cc1ccc(O)c([N+](=O)[O-])c1 | 0.0043% [at 95.7 µM] (inactive) | 
12 | Cc1ccc(OC(=O)CC(C)C)cc1 | 0.0488% (inactive) | 
13 | C=CC(=O)CC | -0.0148% [at 95.7 µM] (inactive) | 
14 | CC(C)(C)NCC(O)COc1cccc2c1CCC(=O)N2 (stereo not given) | -0.0625% [at 18.6 µM] (inactive) | 
15 | CN(C)CCCN(C)C | -0.197% [at 3.72 µM] (inactive) | 
16 | C=CCN(CC=C)CC=C | 0.0417% (inactive) | 
17 | COC(=O)/C=C(\C)CCC=C(C)C | 0.0066% (inactive) | 
18 | CC(CC(=O)Cl)CC(C)(C)C (stereo not given) | 0.0338% (inactive) | 
19 | BrCCOc1ccccc1 | -0.0006% (inactive) | 
20 | CC(C)(O)CCCC1=CCC(C=O)CC1 (stereo not given) | -0.126% [at 95.7 µM] (inactive) | 

Row | Compound | fluorescence, % of fluorescein control | outcome
21 | CCCCN(CCCC)CCCCCCN(CCCC)CCCC | 0.126% (inactive) | 
22 | NC[C@H]1O[C@H](O[C@H]2[C@H](O)[C@@H](O[C@H]3O[C@H](CO)[C@@H](O)[C@H](N)[C@H]3O)[C@H](N)C[C@@H]2N)[C@H](N)[C@@H](O)[C@@H]1O |  | inactive
23 | COC(C)(C)CC(C)=O | 0.149% (inactive) | 
24 | C[Si](C)(C)O[Si](O)(O)O | -0.0712% (inactive) | 
25 | CCCC(=O)C(CC)Sc1ccoc1C (stereo not given) | -0.0075% (inactive) | 
26 | N=C(N)S(=O)O | 0.0037% (inactive) | 
27 | CCCCC(CC)COC(=O)CC#N (stereo not given) | 0.108% (inactive) | 
28 | NC(=O)CC[C@@H](N)C(=O)O | 0.0124% [at 46 µM] (inactive) | 
29 | CC(=O)OC/C=C(/C)CCC=C(C)C | 0.0072% (inactive) | 
30 | C[C@@H]1NC(=O)[C@@H](N)CNC(=O)[C@H](C2CCNC(N)=N2)NC(=O)/C(=C/NC(N)=O)NC(=O)[C@H](CNC(=O)C[C@@H](N)CCCN)NC1=O (stereo not given in full) |  | inactive
31 | CC/C=C\CCOC(=O)c1ccccc1 | -0.0805% (inactive) | 
32 | CC(C)=CCC/C(C)=C\C#N | 0.0546% (inactive) | 
33 | c1cc2ccc3ccc4ccc5cccc6c(c1)c2c3c4c56 | -0.0141% [at 3.72 µM] (inactive) | 
34 | CCC(C)c1nccnc1OC (stereo not given) | -0.0455% (inactive) | 
35 | COc1cc(NS(=O)(=O)c2ccc(N)cc2)ncn1 | 0.0114% [at 18.6 µM] (inactive) | 
36 | O=C1Nc2ccccc2C1=O | -0.0014% (inactive) | 
37 | CC(=O)OC1CCC(C(C)(C)C)CC1 (stereo not given) | 0.132% (inactive) | 
38 | O=P(O)(O)C(O)(Cc1cccnc1)P(=O)(O)O | 0.0055% [at 46 µM] (inactive) | 
39 | CCCCCCCCCCCBr | -0.0017% [at 46 µM] (inactive) | 
40 | NS(=O)(=O)c1cc2c(cc1C(F)(F)F)NCNS2(=O)=O | 0.01% [at 18.6 µM] (inactive) | 
